BoNT-F LC inh – BoNT/F light chain protease inhibitors, primary screen, biochemical, flow cytometry, MLPCN library. 360,000 tested, 0.22% active. Botulinum neurotoxin type F light chain protease (Clostridium botulinum). inhibition, % at 10 µM. Multiplex microsphere protease cleavage assay; in the data active means inhibition above about 35%, passing the limit was not always enough; inconclusive means no clear call, values can overlap the other calls; further: plate controls were buffer without enzyme for full effect and enzyme alone for no effect
BoNT A protease – BoNT/A light chain protease inhibitors, primary screen, biochemical, flow cytometry, MLPCN library. Botulinum neurotoxin type A light chain protease (Clostridium botulinum A str. ATCC 3502). multiplex microsphere protease substrate cleavage. inhibition, % at 10 µM. 360,000 tested, 0.17% active. AID 588499, 2011; further: plate controls were buffer without enzyme for full effect and enzyme alone for no effect
PfHsp40 yeast – rescue of yeast from PfHsp40 toxicity, primary screen, S. cerevisiae, ATP luminescence. 340,000 tested, 0.68% active. AID 504582, 2011. growth rescue, % at 12.5 µM. S. cerevisiae expressing PfHsp40, growth rescue; in the data active means growth rescue above about 28%, passing the limit was not always enough; inconclusive means no clear call, values can overlap the other calls;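 further: yeast W303a lacking pdr1 and pdr3 grown in galactose medium; growth measured after three days at 30 °C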
Bead autofluor – counter-screen for toxin protease inhibitors: compound fluorescence. compound autofluorescence counterscreen, microsphere flow cytometry; active compounds read high. fluorescence intensity (test concentration not listed). 360,000 tested, 3.1% active; in the data active means fluorescence intensity above about 16000; inconclusive means no clear call, values can overlap the other calls
Anthrax LF prot – Bacillus anthracis LF protease inhibitors, primary screen, biochemical, multiplex microsphere, MLPCN library. multiplex microsphere protease cleavage assay. 360,000 tested, 0.12% active. inhibition, % at 10 µM. Lethal factor (Bacillus anthracis), P15917; further: plate controls were buffer without enzyme for full effect and enzyme alone for no effect
MazEF act – activators of E. coli MazEF toxin-antitoxin RNase, primary screen, biochemical, fluorescence, uHTS; Endoribonuclease toxin MazF (Escherichia coli (strain K12)), P0AE70; FAM/BHQ RNA-DNA oligo cleavage fluorescence, 5 h; activation, % at 20 µM; 350,000 tested, 0.32% active; AID 504720, 2011; in the data active means activation above about 50%
Target sequence (P0AE70 whole entry, looked up): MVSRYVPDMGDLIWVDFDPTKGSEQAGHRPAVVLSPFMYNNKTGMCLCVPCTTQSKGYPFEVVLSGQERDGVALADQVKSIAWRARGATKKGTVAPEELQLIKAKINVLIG
Active calls of the source: *; ? = inconclusive; . = not tested or not shown. Hits are enriched below; roughly 4.3% of the tested compounds scored in any of these assays. Unless noted, no stated cut-off is given here; in the data, active means inhibition above about 30%; inconclusive means no clear call, values can overlap the other calls; inactive means below that.

SMILES | BoNT-F LC inh | BoNT A protease | PfHsp40 yeast | Bead autofluor | Anthrax LF prot | MazEF act
O=[N+]([O-])c1ccc(NN=Cc2ccc3c(c2)OCO3)nc1 | -5 | -1 | 1 | 4225 | -10 | 106*
Cc1cc(C(=O)Nc2cccnc2)cs1 | 1 | 2 | 0 | 23010* | 2 | 4
CCOC(=O)C1CCN(Cc2ccc(OC)c(C)c2OC)CC1 | 0 | -1 | -1 | 16792* | 2 | -2
COc1ccc2nc3n(c(=O)c2c1)-c1ncccc1C(=O)NC3C (stereo unspecified) | 2 | 0 | . | 3475 | 6 | 0
CC1=C(C(=O)OC2CCCC2)C(c2coc3ccccc3c2=O)C2=C(CC(C)(C)CC2=O)N1 (stereo unspecified) | -8 | -1 | 93* | 5103 | -6 | 3
CC(C)CC(NC(=O)C1CCC(C)CC1)C(=O)NCCN1CCOCC1 (stereo unspecified) | -10 | -2 | 1 | 3723 | -4 | 0
CC(=O)c1c(N2CCN(Cc3ccccc3)CC2)nc(=S)n(Cc2ccccc2)c1C | -11 | 42* | -1 | 4562 | 8 | -10
CC1(C)OC(=O)C(=CNc2ccccc2)C(=O)O1 | 4 | 6 | -1 | 18882* | 3 | 14
Cc1nc(N)sc1-c1csc(Nc2ccc(Cl)cn2)n1 | 11 | 12 | 1 | 16519* | -5 | -6
CN(c1ccccc1C(=O)Nc1ccc2c(c1)OCCO2)S(C)(=O)=O | -9 | 0 | 0 | 6096 | 1 | 9
CCOc1ccccc1NC(=O)c1cnccn1 | -2 | -1 | 20 | 4300 | -2 | 5
COc1cccc(C(=O)/C=C/Nc2cc(C)ccc2O)c1 | -1 | 0 | -1 | 23605* | -2 | 8
O=C(NCC1CCCO1)c1ccc(COc2ccccc2)o1 (stereo unspecified) | -2 | 5 | 0 | 4201 | -2 | 6
O=S(=O)(c1ccccc1)C1(C2CC(c3ccccc3)=NO2)CC(O)C1 (stereo unspecified) | -4 | 0 | 0 | 3468 | -8 | 2
Cc1cc(C)c(S(=O)(=O)NC(C)C)c(C)c1-n1cnnn1 | 3 | 0 | 0 | 4675 | -3 | 3
CC(C)(C)c1ccc(/C=N/OCC(=O)NCc2ccc(F)cc2)cc1 | -4 | 0 | 74* | 1985 | 0 | -7
CSc1c(C#N)c(N)c(C#N)c2c1COC(C)(C)C2 | 5 | 2 | -1 | 21535* | 0 | -12
COc1ccc(OC)c(-n2nnnc2SCC(=O)Nc2ccc3c(c2)OCCO3)c1 | -3 | 1 | 6 | 5394 | -3 | -1
O=C(c1ccco1)c1cc2c(ccc3ccccc32)oc1=O | 3 | 3 | 0 | 22410* | 3 | 5
COc1ccc(-c2noc(CSc3nnc(Cc4ccccc4)n3-c3ccc(Cl)cc3)n2)cc1 | -7 | -3 | 6 | 24663* | -3 | -7
CC(C)CC(N)c1csc(NC(=O)Nc2ccccc2C(C)C)n1 (stereo unspecified) | -24 | 0 | . | 3995 | -6 | .
CC(C)c1ccccc1NC(=O)c1cnccn1 | -5 | ? | 0 | 25411* | -2 | -7
O=C(CN1C(=O)c2ccccc2S1(=O)=O)NCc1ccco1 | -4 | 0 | 0 | 4368 | -11 | 6
CCn1c(SCC(=O)N2CCCC(C)C2)nnc1-c1ccc(S(=O)(=O)N2CCN(C)CC2)cc1 (stereo unspecified) | -2 | 0 | 0 | 5786 | -6 | 6
Nc1ccc(CC2=NCCN2)cc1 | -12 | 0 | 35* | 3819 | -14 | -5
SMILES | BoNT-F LC inh | BoNT A protease | PfHsp40 yeast | Bead autofluor | Anthrax LF prot | MazEF act
NC(=O)c1ccccc1NC(=O)COc1ccc2c(c1)OCO2 | -18 | -3 | 1 | 3192 | 8 | -8
CCc1nc2ccc(C(=O)Nc3ccc(NC(C)=O)cc3)cn2c1N(C)CCC(C)C | -1 | -1 | . | 3951 | -5 | .
C=CCN(c1ccccc1)S(=O)(=O)c1ccc2c(c1)NC(=O)C(C)C(=O)N2 (stereo unspecified) | -4 | 0 | 0 | 5467 | 4 | -4
O=C1CCCc2nc(N3CCN(Cc4ccccc4)CC3)ncc21 | 9 | ? | 1 | 17293* | 2 | -6
Cc1nc(Sc2ccccc2)c(C#N)cc1-c1ccccc1 | -14 | -2 | 0 | 12117 | -2 | -10
O=C(NCCCNC(=O)c1ccc(F)cc1)c1ccc(F)cc1 | 57* | 1 | 0 | 4063 | -6 | 10
O=C1CCC(NC(=O)c2ccccc2)C(=O)N1 (stereo unspecified) | -10 | 2 | -1 | 3943 | -5 | 8
O=C(NCC(=O)N1CCN(Cc2ccccc2)CC1)c1cc(Cl)cc([N+](=O)[O-])c1 | 5 | 0 | 1 | 3818 | -1 | -7
CCOc1ccc(C(=O)Nc2ccc(NC(=O)c3ccco3)c(Cl)c2)cc1Cl | -10 | 0 | 1 | 3179 | -1 | 8
Cc1ccc(S(=O)(=O)Nc2nc(C)c(NC(=O)OCCCl)s2)cc1 | -7 | -5 | 0 | 21860* | -3 | -2
Cc1c(/C=N/NC(N)=O)c2ccccn2c1C(=O)c1ccc(F)cc1 | -2 | 1 | 0 | 2688 | -1 | 6
O=S(=O)(c1ccc(Cl)cc1Br)N1CCCCC1 | -7 | -2 | 1 | 20568* | 1 | -10
CC[C@@]12C(=O)N(c3cccc(F)c3)C(=O)N1[C@H](c1ccc(Br)cc1)[C@@H]1C(=O)N(C(C)(C)C)C(=O)[C@@H]12 | -2 | 0 | 0 | 4046 | -7 | 3
CCOC(=O)N1CCN(S(=O)(=O)c2ccc(F)c(C(=O)Nc3cc(C)cc(C)c3)c2)CC1 | 3 | 2 | 2 | 22579* | -3 | 1
CCCN(Cc1cc2cccc(C)c2[nH]c1=O)C(=O)c1cccc(OC)c1 | -3 | 0 | 72* | 2599 | -6 | 5
CCOC(=O)CCNC(=O)N1CCCC(Cc2ccccc2)(C(=O)OCC)C1 (stereo unspecified) | ? | 2 | 0 | 3187 | -11 | -1
Cc1ccc(CNC(=O)CCC(=O)c2cccs2)cc1 | 2 | 2 | 1 | 22864* | -1 | 7
Clc1ccccc1CNCC1CCCO1 (stereo unspecified) | 12 | 0 | 0 | 2851 | -11 | 5
CN(C)c1ccc(C(CNC(=O)COc2ccc(Cl)cc2)N2CCCC2)cc1 (stereo unspecified) | 1 | 0 | 0 | 4492 | -3 | 4
CC(C)NC(=O)CN1C(=O)C(=O)c2ccccc21 | -2 | ? | -1 | 22994* | -3 | 2
Cc1noc(C)c1C(=O)N1CCCC(C(=O)c2cccc(C(F)(F)F)c2)C1 (stereo unspecified) | 0 | 0 | -3 | 2170 | -2 | 0
O=C(COc1ccc(Cl)cc1)Nc1nc(-c2ccc(S(=O)(=O)N3CCOCC3)cc2)cs1 | 0 | ? | -1 | 22761* | -2 | -8
O=C(c1cccc(C(F)(F)F)c1)N1CCCC1 | -5 | ? | 1 | 16789* | -3 | -6
